Only some compounds are listed: those with a hit (about 4.7% of all), similar ones and a draw of the others.
PABP polyA inh – PABP-poly(A) binding inhibition; PABP-poly(A) RNA binding, fluorescence polarization; P11940; hit rate 1% among 290,000; inhibition, % at 35 µM;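 further: calls also rest on retests at 20 µM and on dose response follow-up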
Target sequence (P11940 whole entry, looked up): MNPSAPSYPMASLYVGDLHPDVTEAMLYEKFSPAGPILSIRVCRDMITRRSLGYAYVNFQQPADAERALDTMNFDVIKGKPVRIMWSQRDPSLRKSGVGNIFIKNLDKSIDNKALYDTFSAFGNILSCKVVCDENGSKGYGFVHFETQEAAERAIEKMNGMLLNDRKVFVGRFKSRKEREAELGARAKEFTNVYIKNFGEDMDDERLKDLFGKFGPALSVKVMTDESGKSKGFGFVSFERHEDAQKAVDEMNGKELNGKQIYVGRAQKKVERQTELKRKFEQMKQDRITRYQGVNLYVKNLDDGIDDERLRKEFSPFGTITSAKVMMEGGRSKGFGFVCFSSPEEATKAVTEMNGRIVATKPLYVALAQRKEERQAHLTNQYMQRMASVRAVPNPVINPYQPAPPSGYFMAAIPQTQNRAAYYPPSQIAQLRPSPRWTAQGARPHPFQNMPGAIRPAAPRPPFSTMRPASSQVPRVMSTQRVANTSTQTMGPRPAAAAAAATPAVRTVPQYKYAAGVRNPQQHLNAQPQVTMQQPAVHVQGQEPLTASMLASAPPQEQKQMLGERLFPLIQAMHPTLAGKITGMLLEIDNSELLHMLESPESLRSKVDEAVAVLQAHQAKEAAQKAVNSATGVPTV
MLLE-PAM2 inh – blocks PAM2 peptide binding to the PABP1 MLLE domain; AID 588489; inhibition, % at 20 µM; GST-MLLE / FITC-PAM2 fluorescence polarization; hit rate 0.36% among 360,000; P11940; in the data active means inhibition above about 35%, passing the limit was not always enough;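 further: plate controls were DMSO wells with GST-MLLE for no effect and wells lacking GST-MLLE protein for full effect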
eIF4H FP inh – inhibitors of RNA binding by human eIF4H; Q15056; eIF4H fluorescence polarization binding assay; inhibition, % at 35 µM; hit rate 0.94% among 290,000; AID 2012;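 further: calls also rest on retests at 20 µM and on dose response follow-up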
ALR H2O2 inh – blocks human ALR sulfhydryl oxidase activity. P55789. purified ALR, DTT oxidation, H2O2 HRP-luminol luminescence. inhibition, % (test concentration not listed). hit rate 3.8% among 290,000. AID 485317;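 active means mean replicate inhibition above about 79%, with every replicate also reaching it, limit read from the data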
Efflux pump mplx – inhibitors of Candida antifungal efflux pumps expressed in yeast. AID 485275. inhibition, % at 10 µM. hit rate 0.44% among 330,000. S. cerevisiae Candida pump triplex, Nile Red efflux;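 active means plate passing quality check with inhibition over a set limit, or well fluorescence over plate mean plus 4 SD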;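 further: Nile Red retained in pooled yeast measured as flow cytometry median fluorescence; 0% = buffer negative control and 100% = Enniatin B positive control; higher means more Nile Red kept so more efflux inhibition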
SUMO HTRF inh – inhibitors of human SUMOylation (UBC9); P63279; HTRF SUMOylation assay, SAE1/SAE2 + UBC9, in vitro; inhibition, % at 35 µM; hit rate 0.36% among 290,000; AID 2006; in the data active means inhibition above about 50%, passing the limit was not always enough
An asterisk follows results filed as active; ! = a repeat was not active. Unless noted, how the calls were made is not given here.

How did CC1CCN(C(=O)COc2ccc(Nc3ccccc3)cc2)CC1 do in these assays?
PABP polyA inh: -1; MLLE-PAM2 inh: 0; eIF4H FP inh: -4; ALR H2O2 inh: 88*; Efflux pump mplx: 0; SUMO HTRF inh: 6

How did Nc1nc(C2CC2)c(Sc2sc(N)nc2C2CC2)s1 do in these assays?
PABP polyA inh: 22; MLLE-PAM2 inh: 23; eIF4H FP inh: 47; ALR H2O2 inh: 99*; Efflux pump mplx: 0; SUMO HTRF inh: -4

How did CCN1C(=O)/C(=C2\SC(=S)N(c3c(C)n(C)n(-c4ccccc4)c3=O)C2=O)c2ccccc21 do in these assays?
PABP polyA inh: 4; MLLE-PAM2 inh: 44*; eIF4H FP inh: 0; ALR H2O2 inh: -5; Efflux pump mplx: 0; SUMO HTRF inh: 4

How did COC(=O)c1ccc(CSc2nc3ccc(C)cc3[nH]2)o1 do in these assays?
PABP polyA inh: -3; MLLE-PAM2 inh: -123; eIF4H FP inh: -12; ALR H2O2 inh: 95*; Efflux pump mplx: 0; SUMO HTRF inh: 0

Results for CCN(CCCNC(=O)COc1cc(=O)n(CC)c2ccccc12)c1ccccc1 ?
PABP polyA inh: -12; MLLE-PAM2 inh: -11; eIF4H FP inh: 3; ALR H2O2 inh: 99*; Efflux pump mplx: 0; SUMO HTRF inh: -4

How did Cc1nnc(NC(=O)c2nc(S(=O)(=O)Cc3ccccc3)ncc2Cl)s1 do in these assays?
PABP polyA inh: -11; MLLE-PAM2 inh: 13; eIF4H FP inh: 0; ALR H2O2 inh: 99*; Efflux pump mplx: 0; SUMO HTRF inh: 9

How did CC(C)Cn1c(SC(C)C(=O)Nc2ccc(N3CCOCC3)cc2)nc2ccccc21 (configuration not stated) do in these assays?
PABP polyA inh: 7; MLLE-PAM2 inh: -49; eIF4H FP inh: -4; ALR H2O2 inh: -4; Efflux pump mplx: 0; SUMO HTRF inh: -16

How did Clc1ccccc1CSc1snnc1-c1ccccc1 do in these assays?
PABP polyA inh: 12; MLLE-PAM2 inh: 11; eIF4H FP inh: 6; ALR H2O2 inh: 98*; Efflux pump mplx: 0; SUMO HTRF inh: 1

How did O=[N+]([O-])c1ccc(CNCc2cc(Cl)ccc2O)cc1 do in these assays?
MLLE-PAM2 inh: -4; Efflux pump mplx: 0

Results for O=C(/C=C/c1ccc(O)cc1)c1ccccc1 ?
PABP polyA inh: 1; MLLE-PAM2 inh: -11; eIF4H FP inh: -4; ALR H2O2 inh: 99*; Efflux pump mplx: 0; SUMO HTRF inh: 8

How did Cc1cccc(OCC(=O)N/N=C/c2ccc(N(C)C)cc2)c1 do in these assays?
PABP polyA inh: 9; MLLE-PAM2 inh: -6; eIF4H FP inh: 4; ALR H2O2 inh: 98*; Efflux pump mplx: 0; SUMO HTRF inh: -11

Results for O=c1c(O[C@@H]2O[C@H](CO)[C@@H](O)[C@H](O)[C@H]2O)c(-c2ccc(O)cc2)oc2cc(O)cc(O)c12 ?
MLLE-PAM2 inh: -10; ALR H2O2 inh: 94*; Efflux pump mplx: 1

Results for Cc1ccc(S(=O)(=O)/N=C(\CCl)N2CCOCC2)cc1 ?
PABP polyA inh: 23; MLLE-PAM2 inh: 12; eIF4H FP inh: 0; ALR H2O2 inh: 97*; Efflux pump mplx: 0; SUMO HTRF inh: 7

How did CC(=O)NS(=O)(=O)c1ccc(NC(=O)c2cc(-c3ccc(C)c(C)c3)nc3ccccc23)cc1 do in these assays?
PABP polyA inh: 14; MLLE-PAM2 inh: -15; eIF4H FP inh: 9; ALR H2O2 inh: 97*; Efflux pump mplx: 0; SUMO HTRF inh: 28

How did Cc1noc(C)c1C(=O)OCC(=O)/C=C1/N(C)c2ccccc2C1(C)C do in these assays?
MLLE-PAM2 inh: -4

What do the screens show for `CCN(C(=S)NC(=O)C1CC1)c1ccccc1`?
PABP polyA inh: 2; MLLE-PAM2 inh: 25; eIF4H FP inh: -7; ALR H2O2 inh: -3; Efflux pump mplx: 0; SUMO HTRF inh: 7

How did COc1ccc(/C=C2\C(=N)N3N=C(CC(=O)N4CCOCC4)SC3=NC2=O)cc1 do in these assays?
PABP polyA inh: 1; MLLE-PAM2 inh: -13; eIF4H FP inh: -4; ALR H2O2 inh: -6; Efflux pump mplx: 0; SUMO HTRF inh: 17

What do the screens show for `Cc1cc(C(=O)Nc2ccc(F)c(Cl)c2)on1`?
PABP polyA inh: 16; MLLE-PAM2 inh: 2; eIF4H FP inh: -9; ALR H2O2 inh: -9; Efflux pump mplx: 0; SUMO HTRF inh: 7

What do the screens show for `O=C(Nc1cccc(C(=O)N2CCOCC2)c1)C1CCCC1`?
MLLE-PAM2 inh: 2

Results for CCC1(C)Cc2c(sc3[nH]c(=S)[nH]c(=S)c23)CO1 (configuration not stated) ?
PABP polyA inh: 1; MLLE-PAM2 inh: 27; eIF4H FP inh: -2; ALR H2O2 inh: -1; Efflux pump mplx: 0; SUMO HTRF inh: -6

What do the screens show for `CC1OC(OCC2OC(Oc3c(-c4ccc(O)cc4)oc4cc(O)cc(O)c4c3=O)C(O)C(O)C2O)C(O)C(O)C1O` (configuration not stated)?
PABP polyA inh: inconclusive; MLLE-PAM2 inh: 13; eIF4H FP inh: inconclusive; ALR H2O2 inh: 70; Efflux pump mplx: 0; SUMO HTRF inh: 29

Source: PubChem
